Source: PubChem BioAssay
USP17 inh = inhibitors of human USP17 deubiquitinase. 47,000 compounds, 6.5% hits. purified USP17, Ub-rhodamine cleavage fluorescence, 3 h. inhibition, % at 50 µM
Target sequence (A8MUK1 whole entry, looked up): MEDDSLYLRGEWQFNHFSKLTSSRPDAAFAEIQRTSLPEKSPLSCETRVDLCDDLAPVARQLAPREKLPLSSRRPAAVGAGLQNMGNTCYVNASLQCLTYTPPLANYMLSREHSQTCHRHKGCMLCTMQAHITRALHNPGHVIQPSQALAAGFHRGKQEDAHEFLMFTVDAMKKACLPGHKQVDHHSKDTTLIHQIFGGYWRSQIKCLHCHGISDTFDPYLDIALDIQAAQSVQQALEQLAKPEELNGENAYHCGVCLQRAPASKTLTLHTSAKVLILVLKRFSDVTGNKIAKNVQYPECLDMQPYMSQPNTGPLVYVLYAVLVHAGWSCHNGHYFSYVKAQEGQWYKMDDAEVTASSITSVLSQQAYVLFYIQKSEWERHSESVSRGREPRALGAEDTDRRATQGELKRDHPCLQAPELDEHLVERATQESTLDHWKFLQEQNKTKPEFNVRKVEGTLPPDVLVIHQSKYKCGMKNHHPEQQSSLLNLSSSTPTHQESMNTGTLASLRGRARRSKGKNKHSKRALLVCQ
USP30 inh = blocks human USP30 ubiquitin-rhodamine cleavage; Q70CQ3; purified USP30, Ub-rhodamine cleavage fluorescence; inhibition, % at 25 µM; AID 1645860; 47,000 compounds, 5.3% hits
USP28 block = blocks human USP28 ubiquitin-rhodamine cleavage | Q96RU2 | 47,000 compounds, 3% hits | purified USP28, Ub-rhodamine cleavage fluorescence, 30 min | inhibition, % at 25 µM
USP8 inh = inhibitors of human USP8 deubiquitinase; 47,000 compounds, 4.2% hits; purified USP8, Ub-rhodamine cleavage fluorescence, 30 min; P40818; inhibition, % at 20 µM; AID 1645853
A number is an active result. Shown are actives, neighbours in structure and some others; about 14% of the full set was active somewhere. No stated cut-off is given here; in the data, active means inhibition above about 30%; inactive means the rest.

For N#Cc1ccc(-c2ccc(S(=O)(=O)C3CCN(CC(=O)c4ccc(F)cc4)CC3)cc2)cc1 the results were USP17 inh inactive, USP30 inh inactive, USP28 block inactive and USP8 inh inactive.
`CCn1c(CCNC(=O)c2ccccc2)nc2ccccc21` gave USP17 inh inactive and USP8 inh inactive.
For COc1ccc(C(=O)Nc2cnc3sccn3c2=O)cc1OC the results were USP17 inh inactive, USP30 inh inactive, USP28 block inactive and USP8 inh inactive.
Screening COc1ccc(CN(C(=O)c2cc(-c3ccc(C)cc3)on2)C2CCS(=O)(=O)C2)cc1 (stereo not given) returned USP17 inh inactive, USP30 inh 50, USP28 block inactive and USP8 inh inactive.
Screening O=C1COC[C@H]([C@H](O)c2ccc(NC(=O)c3ccc(F)c(Cl)c3)cc2)N1 returned USP17 inh inactive, USP30 inh inactive, USP28 block inactive and USP8 inh inactive.
CC(=O)N1[C@@H]2CN(C(=O)COc3ncnc4ccccc34)[C@@H]3CCC[C@H]1[C@]3(C)C2 was read as USP17 inh inactive, USP30 inh inactive, USP28 block inactive and USP8 inh inactive.
Oc1cc(OCCN2CCOCC2)ccc1-c1[nH]ncc1-c1ccc(Br)cc1 was read as USP30 inh inactive, USP28 block inactive and USP8 inh 76.3.
`O=C(Nc1ccc(S(=O)(=O)N2CCOCC2)cc1)c1oc(=O)c2ccccc2c1-c1ccccc1` gave USP17 inh 37.2, USP30 inh 33.9, USP28 block inactive and USP8 inh inactive.
`O=C(NCc1ccco1)c1ccc(NS(=O)(=O)c2ccc3[nH]c(=O)[nH]c3c2)cc1` gave USP17 inh inactive, USP30 inh inactive, USP28 block inactive and USP8 inh inactive.
O=C(c1noc2ccc(S(=O)(=O)NCc3ccc(F)cc3)cc12)N1CCCCC1 was read as USP17 inh inactive, USP30 inh inactive, USP28 block inactive and USP8 inh inactive.
N#Cc1ccc(Sc2ccccc2)c(NC(=O)c2ccc(F)cc2)c1 was read as USP17 inh inactive, USP30 inh 31, USP28 block inactive and USP8 inh inactive.
For Cc1ccccc1-c1nnc2sc(COc3ccc(Cl)cc3)nn12 the results were USP17 inh 68, USP30 inh 80, USP28 block 53 and USP8 inh 31.
For Cc1ccc2nc(C3CCN(Cc4ccc5ccccc5c4)CC3)[nH]c2c1 the results were USP17 inh inactive, USP30 inh inactive, USP28 block inactive and USP8 inh inactive.
Screening O=C(NCc1ccccc1Cl)C1CCCN(c2nc3ccsc3c(=O)s2)C1 (stereo not given) returned USP17 inh 54.6, USP30 inh inactive, USP28 block inactive and USP8 inh inactive.
For O=C(Nc1ccc2c(c1)CCN2S(=O)(=O)c1ccccc1)Nc1ccc(F)cc1F the results were USP17 inh inactive, USP30 inh inactive, USP28 block 43 and USP8 inh inactive.
For CCC(=O)Nc1ccc(-n2cnc(C(=O)NC3CCCC3)c2)nc1 the results were USP17 inh inactive, USP30 inh 31.9, USP28 block inactive and USP8 inh inactive.
For CC(OC(=O)c1ccc2c(c1)OCO2)C(=O)NCC1CCCCC1 (stereo not given) the results were USP17 inh 53.8, USP30 inh 53.7, USP28 block inactive and USP8 inh inactive.
Screening O=C(CSc1nnc(C2CC2)n1Cc1ccccc1)Nc1ccc(N2CCCC2=O)cc1 returned USP17 inh 44, USP30 inh inactive, USP28 block inactive and USP8 inh inactive.
Cc1ccccc1NC(=O)Cn1cnc2c(c(C)c(C)n2-c2ccccc2)c1=O was read as USP17 inh inactive, USP30 inh inactive, USP28 block inactive and USP8 inh inactive.
For CCCC(=O)N1CCN(c2cc(N3CCCCC3)nc(C)n2)CC1 the results were USP17 inh inactive, USP30 inh inactive, USP28 block inactive and USP8 inh inactive.
Screening O=C(COc1ccc(Cl)cc1)NCC(c1ccco1)N1CCCCC1 (stereo not given) returned USP17 inh inactive, USP30 inh inactive, USP28 block inactive and USP8 inh inactive.
`O=c1cc(CN2CCc3ccccc3C2)nc2nc(NCc3ccc(Cl)cc3)[nH]n12` gave USP17 inh inactive, USP30 inh 49, USP28 block 30 and USP8 inh inactive.
For CC1=C(C(=O)Nc2ccccc2)C(c2cccnc2)n2c(nc3ccccc32)N1 (stereo not given) the results were USP17 inh 45, USP30 inh inactive, USP28 block inactive and USP8 inh inactive.
For O=c1c2ccccc2c2ccccc2c(=O)n1-c1cccc([N+](=O)[O-])c1 the results were USP17 inh inactive, USP30 inh inactive, USP28 block inactive and USP8 inh inactive.
`Cc1c(C)n(-c2ccccc2)c2ncn(CC(=O)NCc3ccc(F)cc3)c(=O)c12` gave USP17 inh inactive, USP30 inh 40.5, USP28 block inactive and USP8 inh inactive.
CCc1cc(=O)n(CC(=O)Nc2cc(C)ccc2OC)c(N2CCOCC2)n1 was read as USP17 inh 36.2, USP30 inh 58.7, USP28 block inactive and USP8 inh inactive.
For COc1ccc(C)cc1NC(=O)C(Sc1nnc(C2CC2)n1Cc1ccccc1)c1ccccc1 (stereo not given) the results were USP17 inh inactive, USP30 inh 37, USP28 block 30 and USP8 inh inactive.
COc1ccccc1-c1c(NC(=O)c2ccc(C)cc2)n(C)c2ccccc2c1=O was read as USP17 inh inactive, USP30 inh inactive, USP28 block inactive and USP8 inh inactive.
`CCc1ccc(C(C(=O)NC2CCCC2)N(Cc2ccc(OC)cc2)C(=O)c2ccco2)cc1` (stereo not given) gave USP17 inh inactive, USP30 inh inactive, USP28 block inactive and USP8 inh inactive.
`CC(=O)Nc1ccc(NC(=O)c2sc3nc(-c4cccc([N+](=O)[O-])c4)cn3c2C)cc1` gave USP17 inh inactive, USP30 inh inactive, USP28 block inactive and USP8 inh inactive.
Screening Cc1ccc(NC(=O)c2ccc(N3CCOCC3)nn2)cc1F returned USP17 inh 70.7, USP30 inh inactive, USP28 block inactive and USP8 inh inactive.
For Cc1nc(C(=O)NC(C)c2ccc(-n3ccnc3)cc2)nn1-c1ccc(F)cc1 (stereo not given) the results were USP17 inh inactive, USP30 inh inactive, USP28 block inactive and USP8 inh inactive.
Screening Cc1nc(-c2ccccc2F)cc(N2CCC3(CC2)OCCO3)n1 returned USP17 inh inactive, USP30 inh inactive, USP28 block inactive and USP8 inh inactive.
`COCc1c(C(=O)N2CC[C@H]3NC(=O)c4ccccc4OCCCCC[C@H]3C2)noc1C` gave USP17 inh inactive, USP30 inh inactive, USP28 block inactive and USP8 inh inactive.
COc1ccc(C(=O)Nc2ccccc2C(=O)NC(Cc2ccc(O)cc2)C(=O)NNC(=O)c2ccccc2Cl)cc1 (stereo not given) was read as USP17 inh 81.8, USP30 inh 69.4, USP28 block 74.7 and USP8 inh 59.2.
COc1ccc2c(c1)C=C(C(=O)Nc1ccc(-n3cnnn3)cc1)C=CO2 was read as USP17 inh 39, USP30 inh 33, USP28 block inactive and USP8 inh inactive.
For O=S1(=O)NC(=NCCc2ccc(Cl)cc2Cl)c2ccccc21 the results were USP17 inh 58.2, USP30 inh inactive, USP28 block inactive and USP8 inh inactive.
COc1ccccc1N1CCN(CCNC(=O)Nc2cccc(C)c2C)CC1 was read as USP17 inh inactive, USP30 inh inactive, USP28 block inactive and USP8 inh inactive.
